A short description of experiment [1]: A CellTox Green Cytotoxicity Assay to monitor cytotoxicity in HEK293 cells - 32 hour (AID 1224881). Also: nearly all actives have a fitted effect of over 40% in size. In outline:
(§1)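 Seeding of HEK293 cells together with cytotoxicity dye preceded a 5 h incubation at 37 C/5% CO2. Test compounds in DMSO were then added and fluorescence monitored across 40 h.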

The nature of experiment [2]: A CellTox Green Cytotoxicity Assay to monitor cytotoxicity in HepG2 cells - 0 hour (AID 1224882). Also: nearly all actives have a fitted effect of over 35% in size. In outline: (§2)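 Nonlytic assay: viable cells exclude the dye, so fluorescence scales with cell death. HepG2 at 600 cells/well, compounds added after 5 h, signal read across 40 h.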
Experiment [3] is described as follows: A CellTox Green Cytotoxicity Assay to monitor cytotoxicity in HepG2 cells - 32 hour (AID 1224883). Also: nearly all actives have a fitted effect of over 50% in size. Also: potency is read from the fitted curve at half-maximal effect. In outline: as §2
Experiment [4] in a line: A CellTox Green Cytotoxicity Assay to monitor cytotoxicity in HEK293 cells - 8 hour (AID 1224884). Also: nearly all actives have a fitted effect of over 35% in size. In outline:
as §1

Experiment [5] is described as follows: qHTS RealTime-Glo MT Cell Viability Assay in HepG2 cells - 16 hour (AID 1224885). Also: nearly all actives have a fitted effect of over 50% in size. Also: potency is read from the fitted curve at half-maximal effect. In outline:
(§3)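 Viability was tracked continuously by NanoLuc luminescence from prosubstrate reduced by living HepG2 cells, at successive time points over 40 h of compound exposure. Cells with reagent were preincubated 5 h at 37 °C before compound addition.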
(In general: qHTS replaces the single test concentration by a dilution series.)

A short description of experiment [6]: qHTS RealTime-Glo MT Cell Viability Assay in HEK293 cells - 24 hour (AID 1224886). Also: top concentration of the series differs between compounds; nearly all actives have a fitted effect of over 50% in size. In outline: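 Viability tracked continuously by luminescence as live cells reduce a prosubstrate for NanoLuc; HEK293 cells preincubated 5 h, compound-treated at 37 C, and read at 0, 8, 16, 24, 32 and 40 h.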
The nature of experiment [7]: A CellTox Green Cytotoxicity Assay to monitor cytotoxicity in HEK293 cells - 16 hour (AID 1224888). Also: nearly all actives have a fitted effect of over 35% in size. In outline:
as §1

The nature of experiment [8]: qHTS RealTime-Glo MT Cell Viability Assay in HepG2 cells - 0 hour (AID 1224889). Also: nearly all actives have a fitted effect of over 50% in size. Also: potency is read from the fitted curve at half-maximal effect. In outline:
as §3

The nature of experiment [9]: A CellTox Green Cytotoxicity Assay to monitor cytotoxicity in HepG2 cells - 8 hour (AID 1224890). Also: nearly all actives have a fitted effect of over 45% in size. In outline:
as §2

The nature of experiment [10]: qHTS assay to identify small molecule antagonists of the estrogen receptor alpha (ER-alpha) signaling pathway using the BG1 cell line in the presence of 0.1 nM 17-beta-estradiol - cell viability counter screen (AID 1259241). Also: nearly all actives have a fitted effect of over 40% in size. In outline: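 VM7Luc4E2, 4,000 cells/well, phenol red-free medium + 10% charcoal-stripped FBS; 24 hr plating; cpd + 0.1 nM E2 final, 22 hr 37C/5% CO2; CellTiter-Fluor 30 min, fluorescence.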

A short description of experiment [11]: qHTS assay to identify small molecule antagonists of the androgen receptor (AR) signaling pathway using the MDA cell line in the presence of 0.5 nM R1881 - cell viability counter screen (AID 1259242). Also: nearly all actives have a fitted effect of over 45% in size. In outline:
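R1881 at 0.5 nM final stimulated MDA-kb2 cells during 16 hr compound treatment at 37C. Cytotoxicity read: CellTiter-Fluor fluorescence after 30 min.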

Experiment [12] has as its target Estrogen receptor (Homo sapiens) (UniProt P03372). Put plainly: qHTS assay to identify small molecule antagonists of the estrogen receptor alpha (ER-alpha) signaling pathway using the BG1 cell line in the presence of 0.1 nM 17-beta-estradiol (AID 1259244). Also: nearly all actives have a fitted effect of over 50% in size. Also: potency is read from the fitted curve at half-maximal effect. In outline: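 VM7Luc4E2; 4xERE-luciferase; 0.1 nM E2 final; 22 h co-incubation, 37C; ONE-Glo luminescence after 30 min at room temperature.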

Experiment [13] in a line: qHTS assay to identify small molecule HDAC inhibitors (AID 1259364). Also: potency is read from the fitted curve at half-maximal effect.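 Also: wild-type HCT-116 cells with endogenous class I/II HDAC activity; nearly all actives have a fitted effect of over 45% in size.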 In outline: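 Relative class I and II HDAC activity is taken from the luminogenic signal in HCT-116 cells, with compound exposure 2 hr and reagent development 30 min at room temperature.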
Experiment [14] is described as follows: qHTS assay to identify small molecule HDAC inhibitors - cell viability counter screen (AID 1259365). In outline: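 Luminescence from CellTiter-Glo, developed 30min at room temperature, reports viability of wild-type HCT-116 cells treated 2hr with compounds at 37 C and 5% CO2 after overnight plating.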
Experiment [15] is described as follows: qHTS assay to identify small molecule agonists of the sonic hedgehog signaling (Shh) pathway - cell viability counter screen (AID 1259366). Also: nearly all actives have a fitted effect of over 50% in size. Also: potency is read from the fitted curve at half-maximal effect. In outline:
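Cytotoxicity counter screen run in the same wells as the Shh reporter assay. NIH/3T3 cells carrying a Gli1 response element–driven luciferase were treated with DMSO-dissolved compounds for 24hr, and live-cell protease activity was measured with CellTiter-Fluor.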

The nature of experiment [16]: qHTS assay to identify small molecule antagonists of the sonic hedgehog signaling (Shh) pathway - cell viability counter screen (AID 1259367). Also: nearly all actives have a fitted effect of over 55% in size. Also: potency is read from the fitted curve at half-maximal effect. In outline:
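Cells: 3T3 Gli1-Luc, 2,000/well, 4 hr pre-incubation. Compounds in DMSO, then conditioned medium. Incubation 24 hr, 37C, 5% CO2. CellTiter-Fluor at 23 hr, 1 hr, fluorescence.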

Experiment [17] is described as follows: qHTS assay to identify small molecule agonists of the sonic hedgehog signaling (Shh) pathway (AID 1259368; calls by dose curve;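 also: NIH/3T3-derived 3T3Gli1-Luc cells carrying a stable Gli1-driven firefly luciferase reporter; series mostly up to about 92 µM; nearly all actives have a fitted effect of over 15% in size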). In outline:
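Mouse fibroblast (NIH/3T3) reporter cells with stably integrated Gli1-Luc were treated 24 hr with compound; firefly luciferase luminescence served as the read-out.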

Experiment [18] is described as follows: qHTS RealTime-Glo MT Cell Viability Assay in HEK293 cells - 8 hour (AID 1224887). In outline:
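Tox21 screen in HEK293 using RealTime-Glo MT chemistry, with cells and reagent co-dispensed. Luminescence proportional to viable cell number was captured at intervals during 40 h compound exposure at 37 C.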

Experiment [19] can be described thus: qHTS assay to identify small molecule phospholipidosis (PLD) inducers (AID 1259344; active = well fitted curve in the direction sought with a large enough effect; an effect the other way counts as inactive or inconclusive). In outline: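 Phospholipidosis is scored by imaging LipidTOX-stained pits in HepG2 cells exposed to compound for 24 h at 37 C; pit counts and integrated intensities per well and per cell serve as outputs.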

Values without a mark were called inactive. Records with an inconclusive call do not appear. Active and inactive are the calls of the source. Unless noted, calls follow the shape of the dose curve; as a rule, active = well fitted curve in the direction sought with a large enough effect in the repeat runs; inconclusive = weak or mixed curves; inactive = no such curve, though single readings can be large; an effect the other way counts as inactive or inconclusive.

Results on 8 compounds are retold here after PubChem BioAssay (Tox21).

Estrogen receptor (Homo sapiens), sequence (P03372 whole entry, looked up): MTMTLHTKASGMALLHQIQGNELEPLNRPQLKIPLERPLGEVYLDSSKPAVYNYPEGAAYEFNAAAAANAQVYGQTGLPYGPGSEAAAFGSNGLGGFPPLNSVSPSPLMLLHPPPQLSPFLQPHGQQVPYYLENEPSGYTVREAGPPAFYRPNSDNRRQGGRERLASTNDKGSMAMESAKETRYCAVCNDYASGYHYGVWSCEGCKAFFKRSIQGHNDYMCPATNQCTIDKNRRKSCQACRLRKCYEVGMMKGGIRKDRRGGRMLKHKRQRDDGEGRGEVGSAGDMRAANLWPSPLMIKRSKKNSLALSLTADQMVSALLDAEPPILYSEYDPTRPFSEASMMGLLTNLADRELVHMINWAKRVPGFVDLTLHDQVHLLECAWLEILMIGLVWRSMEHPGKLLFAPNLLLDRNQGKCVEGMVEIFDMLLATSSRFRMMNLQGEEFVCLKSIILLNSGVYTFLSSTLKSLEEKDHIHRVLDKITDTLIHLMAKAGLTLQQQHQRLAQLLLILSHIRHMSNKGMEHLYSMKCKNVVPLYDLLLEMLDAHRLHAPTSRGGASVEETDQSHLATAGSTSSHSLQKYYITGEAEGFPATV

In the case of `O=C(OCCc1ccccc1)c1ccccc1`, the Potency result in experiment [1], in experiment [2], in experiment [3], in experiment [4], in experiment [5] and in [6] was “inactive” each time. Further, the Potency entry in experiment [7], in [8], in experiment [9], in experiment [10], in experiment [11] and in experiment [12] was “inactive” each time. Moreover, the Potency entry in [14], in experiment [15] and in experiment [16] was “inactive” each time. Further, in experiment [13], the Potency was 9.69 µM (active). Moreover, the outcome in experiment [17] was inactive.

For the compound `CCCCc1nc2cccnc2n1Cc1ccc(-c2ccccc2-c2nnn[nH]2)cc1`, the Potency result in experiment [1], in [2], in [3], in experiment [4], in [5] and in experiment [7] was “inactive” in each case. Further, the Potency entry in experiment [9], in [10], in experiment [11], in experiment [12], in experiment [13] and in [14] was “inactive” each time. Further, the Potency in experiment [8] was 24.5 µM (active); in experiment [15], 15.4 µM (active); in [16] it was 17.2 µM (active). Further, in experiment [17], the result was inactive.

In the case of `CCCCC(CC)COC(=O)CCCCCCCCC(=O)OCC(CC)CCCC` (centres undefined), the Potency entry in experiment [1], in experiment [2], in experiment [3], in experiment [4], in experiment [5] and in experiment [6] was “inactive” each time. Also, the Potency entry in [7], in experiment [8], in experiment [9], in experiment [10], in experiment [11] and in experiment [12] was “inactive” each time. Moreover, the Potency entry in experiment [13], in experiment [14], in experiment [15] and in experiment [16] was “inactive” in each case. Further, in experiment [17], the call was inactive.

Regarding `COc1cc2nc(N(C)CCCNC(=O)C3CCCO3)nc(N)c2cc1OC` (centres undefined), the Potency entry in experiment [1], in experiment [2], in [3], in experiment [4], in [5] and in experiment [18] was “inactive” in each case. In addition, the Potency result in experiment [7], in experiment [8], in experiment [9], in experiment [11], in [19] and in [13] was “inactive” in each case. Also, the Potency result in [15] and in [16] was “inactive” in each case. Also, in experiment [12], the Potency is 23.7 µM (active). In [17], the call was inactive.

In the case of `CC(C)C[C@H]1C(=O)N2CCC[C@H]2[C@]2(O)O[C@](NC(=O)[C@@H]3C=C4c5cccc6[nH]c(Br)c(c56)C[C@H]4N(C)C3)(C(C)C)C(=O)N12`, the Potency entry in [1], in [2], in experiment [3], in [4], in [7] and in [8] was “inactive” in each case. Further, the Potency result in [9], in [10], in experiment [11], in [19] and in experiment [13] was “inactive” each time. The Potency in experiment [5] is 13.2 µM (active). The compound was called inactive in experiment [17].

For `CC(=O)[O][Al][O]C(C)=O`, the Potency entry in experiment [1], in experiment [2], in experiment [3], in experiment [4], in experiment [5] and in [6] was “inactive” throughout. Also, the Potency result in [7], in [8], in experiment [9], in experiment [10], in experiment [11] and in experiment [19] was “inactive” each time. Besides, the Potency entry in experiment [13], in [14], in experiment [15] and in experiment [16] was “inactive” in each case. In experiment [17], the compound was classed as inactive.

As to `C#CCN(C)CCCOc1ccc(Cl)cc1Cl`, the Potency entry in experiment [1], in experiment [2], in experiment [4], in experiment [5], in experiment [6] and in experiment [8] was “inactive” each time. Moreover, the Potency entry in experiment [9], in experiment [10], in experiment [11], in experiment [12], in experiment [19] and in [13] was “inactive” in each case. For the same compound, the Potency result in experiment [14], in [15] and in experiment [16] was “inactive” in each case. Besides, the Potency in experiment [3] was 19 µM (active). In addition, in experiment [17], the call was inactive.

For `COc1cc(Cl)c(OC)cc1N`, the Potency entry in experiment [1], in [2], in [3], in experiment [4], in [5] and in experiment [6] was “inactive” throughout. The Potency result in [7], in [8], in [9], in experiment [10], in experiment [11] and in experiment [13] was “inactive” in each case. For the same compound, the Potency result in experiment [14], in experiment [15] and in experiment [16] was “inactive” throughout. In addition, in experiment [17], the call was inactive.
